In PubChem BioAssay (NCI) one finds growth data, which are given here for 8 molecules.

Among the test systems are HCT-15 colon; HT29 colon; SNB-75 CNS; SNB-19 CNS; U251 CNS; SK-MEL-5 melanoma; UACC-62 melanoma; LOX IMVI melanoma; SK-MEL-28 melanoma; SK-MEL-2 melanoma; EKVX NSCLC; SN12C renal; UO-31 renal; TK-10 renal; ACHN renal; A498 renal; CCRF-CEM leukemia; MOLT-4 leukemia; SR leukemia.
Assay in all cases: NCI-60 one-dose screen, 48 h (100 = growth as untreated, 0 = no growth, -100 = all killed)
Holding throughout (conditions): 10 µM unless noted

SMILES strings stand for the structures. About 83,000 compounds went through this panel and 20% of them were active in at least one assay; those are over-represented in the sample as a whole.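 Single-dose data. Exposure time 48 hours. Values below 10 considered active.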 Values without a mark were called inactive. Active and inactive are the calls of the source.

Regarding `COc1cc(NC(=O)c2cc(O)c(C/C=C(\C)CCC=C(C)C)c(O)c2)cc2c1O[C@]1(C)CC[C@@H](O)C(C)(C)[C@H]1C2`, the growth in the assay on HCT-15 colon was 10.4%; with HT29 colon, 2.06% (active); in the assay with SNB-75 CNS it was 0.372% (active); in the assay on SNB-19 CNS, 8.74% (active); with U251 CNS it was 0.579% (active); with SK-MEL-5 melanoma, -68.2% (active). Further, the growth in the assay with UACC-62 melanoma was -4.89% (active); in the assay with LOX IMVI melanoma it was -65.8% (active); in the assay with SK-MEL-28 melanoma, 8.85% (active); with SK-MEL-2 melanoma it was -5.49% (active); with EKVX NSCLC, 26.1%; in the assay on SN12C renal it was 20.5%. The growth with UO-31 renal is -21.5% (active); in the assay on TK-10 renal, 56.1%; in the assay on ACHN renal, 4.47% (active); in the assay with A498 renal it was -29.2% (active); with CCRF-CEM leukemia, 6.24% (active); in the assay with MOLT-4 leukemia, 0.564% (active). Besides, in the assay on SR leukemia, the growth is -1.71% (active).

Turning to `COc1ccc(/C=C/C(=O)C(CC2CCC2)C(=O)/C=C/c2ccc(OC)c(OC)c2)cc1OC`, the growth in the assay with HCT-15 colon is -35.4% (active); in the assay on HT29 colon, -51.1% (active); with SNB-75 CNS, 64.7%; in the assay with SNB-19 CNS it was -13.1% (active); in the assay on U251 CNS, -68.8% (active); with SK-MEL-5 melanoma, -76.6% (active). Moreover, the growth in the assay with UACC-62 melanoma is -65.5% (active); with LOX IMVI melanoma, -75.4% (active); with SK-MEL-28 melanoma, -4.06% (active); in the assay with SK-MEL-2 melanoma, -16.7% (active); with EKVX NSCLC it was -0.196% (active); in the assay with SN12C renal, -20.7% (active). Further, the growth in the assay with UO-31 renal was -98.1% (active); with TK-10 renal, -32.8% (active); in the assay on ACHN renal, -77.2% (active); with A498 renal it was -34.5% (active); in the assay on MOLT-4 leukemia, 4.1% (active); in the assay on SR leukemia, -17% (active).

Consider `CC(=O)Oc1c2c(nc3c1c1ccccc1n3Cc1ccccc1)-c1ccccc1C2`, for which the growth is 84.9% in the assay on HCT-15 colon; 75.4% in the assay on HT29 colon; 75.7% in the assay with SNB-75 CNS; 96.7% with SNB-19 CNS; 78.7% with U251 CNS; 83.7% with SK-MEL-5 melanoma. For the same molecule, the growth in the assay on UACC-62 melanoma is 70.2%; in the assay on LOX IMVI melanoma, 88.1%; in the assay on SK-MEL-28 melanoma, 100%; in the assay on SK-MEL-2 melanoma it was 71.4%; in the assay on EKVX NSCLC, 80.8%; in the assay with SN12C renal, 85.8%. Also, the growth was 58.2% with UO-31 renal; 114% in the assay on TK-10 renal; 85.7% with ACHN renal; 82% in the assay on A498 renal; 72.6% in the assay with MOLT-4 leukemia; 86.2% with SR leukemia.

Regarding `c1ccc2nc(N3CCOCC3)c(N3CCCCC3)nc2c1`, the growth with HCT-15 colon is 100%; with HT29 colon, 96.1%; in the assay with SNB-75 CNS, 76.7%; in the assay with SNB-19 CNS it was 93.9%; in the assay with U251 CNS it was 96.9%; in the assay with SK-MEL-5 melanoma, 96.8%. Moreover, the growth in the assay with UACC-62 melanoma is 83.1%; in the assay with LOX IMVI melanoma it was 99.1%; in the assay with SK-MEL-28 melanoma, 109%; in the assay with SK-MEL-2 melanoma it was 95.2%; with EKVX NSCLC it was 97.7%; in the assay on SN12C renal, 96.2%. The growth in the assay on UO-31 renal was 77.2%; in the assay on TK-10 renal, 98.8%; with ACHN renal, 103%; with A498 renal, 78.3%; in the assay on CCRF-CEM leukemia, 93.6%; with MOLT-4 leukemia, 95.6%. Besides, the growth in the assay on SR leukemia was 90.2%.

As for `O=C(Nc1ccc(S(=O)(=O)NC2CCCCCC2)cc1)C(c1ccccc1)S(=O)(=O)c1ccc(F)cc1` (stereo not drawn), the growth with HCT-15 colon was 2.74% (active); in the assay on HT29 colon, -14.1% (active); in the assay on SNB-75 CNS it was 3.64% (active); in the assay with SNB-19 CNS it was 26.2%; in the assay on U251 CNS it was 12.6%; with SK-MEL-5 melanoma, -36.4% (active). For the same molecule, the growth was -9.75% (active) in the assay with UACC-62 melanoma; 5.06% (active) in the assay with LOX IMVI melanoma; 1.46% (active) in the assay on SK-MEL-28 melanoma; -22.9% (active) in the assay on SK-MEL-2 melanoma; 5.65% (active) with EKVX NSCLC; 12.6% with SN12C renal. Moreover, the growth is -44.2% (active) in the assay on UO-31 renal; 6.92% (active) in the assay on TK-10 renal; 0.641% (active) in the assay on ACHN renal; -33.2% (active) with A498 renal; 4.59% (active) with CCRF-CEM leukemia; 6.98% (active) with MOLT-4 leukemia. Moreover, the growth in the assay on SR leukemia is -0.97% (active).

In the case of `CCCCn1c2cc(OCc3cn(-c4ccc(Cl)cc4)nn3)ccc2c2ccnc(C)c21`, the growth was 17.7% in the assay with HCT-15 colon; 6.28% (active) with HT29 colon; 32.8% with SNB-75 CNS; 56.8% in the assay on SNB-19 CNS; 21.8% with U251 CNS; 38.9% in the assay with SK-MEL-5 melanoma. Moreover, the growth in the assay with UACC-62 melanoma is 33%; in the assay with LOX IMVI melanoma, 20.1%; in the assay with SK-MEL-28 melanoma it was 67.9%; in the assay on SK-MEL-2 melanoma it was 74.5%; in the assay on EKVX NSCLC, 44.4%; in the assay with SN12C renal, 10.5%. The growth is -16.3% (active) with UO-31 renal; 15.6% in the assay with TK-10 renal; -47.5% (active) in the assay with ACHN renal; 62.8% in the assay on A498 renal; 6.26% (active) in the assay on MOLT-4 leukemia; -4.92% (active) in the assay on SR leukemia.

As to `Cc1ccc(C(=O)O)o1`, the growth in the assay with HCT-15 colon is 112%; with HT29 colon, 92.4%; in the assay on SNB-75 CNS it was 90.7%; with SNB-19 CNS, 112%; in the assay with U251 CNS, 98.3%; in the assay with SK-MEL-5 melanoma it was 102%. The growth in the assay on UACC-62 melanoma is 107%; in the assay on LOX IMVI melanoma it was 100%; in the assay with SK-MEL-28 melanoma, 108%; with SK-MEL-2 melanoma, 96.1%; in the assay on EKVX NSCLC, 104%; with SN12C renal, 110%. In addition, the growth was 96.9% in the assay on TK-10 renal; 111% in the assay with ACHN renal; 108% with A498 renal; 115% in the assay with CCRF-CEM leukemia; 101% in the assay on MOLT-4 leukemia; 116% in the assay with SR leukemia.

Regarding `CCN(CC)CC#CCOC(=O)[C@]1(C)CCC[C@]2(C)[C@H]3C[C@H]4C(C(C)C)=C[C@]3(CC[C@H]21)[C@@H]1C(=O)CCC(=O)[C@@H]14`, the growth was 42.7% with HCT-15 colon; 5.05% (active) in the assay with HT29 colon; 55.4% in the assay with SNB-75 CNS; 70.4% in the assay on SNB-19 CNS; 38.3% with U251 CNS; 58.8% with SK-MEL-5 melanoma. In addition, the growth is 70.5% in the assay on UACC-62 melanoma; 38.7% in the assay on LOX IMVI melanoma; 66.2% in the assay with SK-MEL-28 melanoma; 72.3% in the assay on SK-MEL-2 melanoma; 55.9% with EKVX NSCLC; 57.1% with SN12C renal. For the same molecule, the growth with UO-31 renal is 50.9%; in the assay with TK-10 renal it was 95.4%; in the assay on ACHN renal it was 72.5%; in the assay with A498 renal it was 102%; with CCRF-CEM leukemia it was 20.5%; with MOLT-4 leukemia it was 10.7%. In the assay on SR leukemia, the growth was 10.2%.
